# Measured values: PubChem BioAssay AID540333 (Southern Research Specialized Biocontainment Screening …, 2011)
# Out of some 10,000 compounds screened, about 320 (3.2%) were called active. Only a selection was taken, and actives are over-represented in it overall. A number with no mark means an inactive call. No stated cut-off is given here; in the data, active means CPE inhibition mostly above about 9.1% (no sharp cut-off); inactive means mostly below about 7.2%.
# Experiment: antivirals protecting cells from dengue CPE – CPE readout, HTS (AID 540333)
# Conditions: Dengue virus CPE inhibition in host cells, at 20 µM; active compounds read high
row,SMILES,CPE inhibition
1,CC(=O)c1c(C)[nH]c(C(=O)Nc2nc(-c3ccccc3)c(C)s2)c1C,0.6%
2,CCCCC(=O)Nc1cccc(NC(=S)NC(=O)Cc2ccccc2)c1,0.515%
3,Fc1ccccc1NC(=S)NCc1ccc2c(c1)OCO2,0.705%
4,Cc1ccc(NC(=O)c2ccc(OC(F)F)cc2)cc1S(=O)(=O)N(C)C,inactive
5,COc1cc2c(cc1OC)CN(c1nc(CN3CCOCC3)nc3sc4c(c13)CCC(C)C4)CC2 (stereo not drawn),inactive
6,CCCCCCCNC(=O)C1(CC2CC(c3ccc(Cl)cc3)=NO2)CCN(C(=O)C2(C)CC2)CC1 (stereo not drawn),1.24%
7,CCOC(=O)c1c(C)[nH]c(C2=NNC(=Nc3ccc(OCC)cc3)SC2)c1C,13.2% (active)
8,CCC(=O)NC(=S)Nc1ccc(NC(=O)COc2ccccc2)cc1,inactive
9,Cc1ccc(S(=O)(=O)c2c(C(=O)c3ccccc3)cnc3cc4c(cc23)OCCO4)cc1,13.2% (active)
10,COc1ccc(OC)c(/C=C/C(=O)OCC(=O)Nc2cccc(Oc3ccccc3)c2)c1,0.45%
11,Fc1ccc2nc(Nc3nc4cc5c(cc4s3)OCCO5)sc2c1,9.35% (active)
12,O=C1C2C(c3ccccc3)(C(=O)N1c1ccc(Cl)cc1)C2(c1ccccc1)c1ccccc1 (stereo not drawn),1.7%
13,COC(=O)CN1C(c2cccc(Cl)c2)=Nc2ccc(Cl)cc2C1c1ccccc1 (stereo not drawn),14.1% (active)
14,CCCN(CC(=O)Nc1ccc(F)c(F)c1F)CC(=O)Nc1c(Cl)cccc1Cl,1.15%
15,COC(=O)c1c(NC(=O)C2C3C=CC(CC3)C2C(=O)O)sc(C)c1C (stereo not drawn),inactive
16,CC(C)COP(=O)(c1ccc(N(C)C)cc1)C(Nc1ccccc1)c1cccnc1 (stereo not drawn),0.73%
17,COCC(C)NC(=O)c1ccccc1[N+](=O)[O-] (stereo not drawn),1.6%
18,O=C(Cc1ccc(Cl)cc1)Nc1cccc(S(=O)(=O)Nc2ccccc2F)c1,0.29%
19,CCOC(=O)c1c(NC(NC(C)=O)C(Cl)(Cl)Cl)sc2c1CCCC2 (stereo not drawn),13% (active)
20,CC(C)CC1Nc2ncnc(N3CCN(c4ccccn4)CC3)c2N(Cc2ccccc2)C1=O (stereo not drawn),1.43%

row,SMILES,CPE inhibition
1,COc1ccc(C)cc1NC(=O)c1cc2c(s1)CCC2,inactive
2,CCOC(=O)C1=NNC2(c3ccc(Cl)cc3)C(=O)N(c3ccc(C)cc3)C(=O)C12 (stereo not drawn),inactive
3,CCOc1cc(/C=C/c2cc(C(=O)O)c3ccccc3n2)ccc1O,0.055%
4,CC(OC(=O)/C=C/c1ccco1)C(=O)Nc1cccc([N+](=O)[O-])c1 (stereo not drawn),0.7%
5,O=C(c1cccc(NS(=O)(=O)c2ccc(F)c(F)c2)c1)N1CCN(Cc2ccccc2)CC1,inactive
6,COc1ccc([C@H]2CC(=O)C=C(c3cccc(OC)c3)C2)cc1,inactive
7,COc1cc(/C=C/C(=O)Nc2nnc(CC(C)C)s2)cc(OC)c1OC,1.95%
8,CCN(CC)S(=O)(=O)c1ccc2oc(C(=O)N3CCc4ccccc4C3)c(C)c2c1,0.865%
9,N#Cc1ccc(C(=O)Nc2cc(S(=O)(=O)Nc3ccc(Cl)cc3)ccc2N2CCCCC2)cc1,7.53% (active)
10,COc1ccc(C(=O)NCC(=O)NCC(c2ccco2)N(C)C)cc1OC (stereo not drawn),inactive
11,COCCn1c(=NC(=O)c2nc3ccccc3s2)sc2cc(S(C)(=O)=O)ccc21,6.63%
12,COc1cccc(C2C(C#N)=C(N)Oc3cc(N)ccc32)c1OC (stereo not drawn),inactive
13,Cc1ccc(C)n1-c1ccc(NC(=O)c2ccccc2)cc1,inactive
14,Cn1cnnc1SCC(=O)Nc1cc(S(=O)(=O)N2CCCCCC2)ccc1Cl,inactive
15,O=C(Nc1nc2ccccc2s1)c1ccc(N2CCCCC2)c([N+](=O)[O-])c1,2.82%
16,O=C(OC(C(=O)Nc1ccc(Cl)cc1C(F)(F)F)c1ccccc1)c1c(Cl)cccc1Cl (stereo not drawn),21.7% (active)
17,N#Cc1cc(NCC2CCCO2)c([N+](=O)[O-])cc1C#N (stereo not drawn),0.075%
18,CC(=O)Nc1ccc(S(=O)(=O)NCCSCc2cccc(Cl)c2)cc1,1.06%
19,O=C(NC1CCCC1)C(c1ccncc1)N(Cc1ccccc1)C(=O)c1ccc(-c2ccccc2)[nH]1 (stereo not drawn),3.1%
20,COC(=O)Cn1c(C(=O)N2CCCC2)cc2c1C[C@H]1CN(C(=O)c3ccccc3)[C@@](Cc3ccc(F)cc3)(C(=O)OC)[C@@H]21,0.235%

row,SMILES,CPE inhibition
1,CCN(C(=O)COC(=O)/C=C/c1ccc(O)c(OC)c1)C1CCS(=O)(=O)C1 (stereo not drawn),0.935%
2,COc1cccc(N2C(C(C)=O)=NN(c3ccccc3)C2c2ccc(N3CCOCC3)cc2)c1 (stereo not drawn),2.42%
3,c1ccc2c(c1)CCN(c1nc(CN3CCOCC3)nc3sc4c(c13)CCCC4)C2,7.32%
4,Cc1ccnc(NC(=S)NC(=O)c2ccco2)c1,0.58%
5,Cc1cccc(C(O)(C(=O)NNc2ccc3ccccc3n2)c2cccc(C)c2)c1,inactive
6,CCOC(=O)c1c(NC(=O)CSC(=S)N2CCOCC2)sc(C)c1C,0.065%
7,O=C(NCCc1nc2ccccc2[nH]1)c1ccc(Cl)c([N+](=O)[O-])c1,0.05%
8,Cc1ccc(NC(=O)CSc2nnc(-c3cccs3)o2)cc1S(=O)(=O)N1CCCCC1,inactive
9,Cc1ccc(OCCN(C)C)c([N+](=O)[O-])c1,0.995%
10,CCC(C)Sc1nnc(CNC(=O)C23CC4CC(CC(C4)C2)C3)n1C1CCCCC1 (stereo not drawn),12.2% (active)
11,Cc1c(Cl)cccc1Nc1nc(N)nc(CSc2nc3ccccc3s2)n1,10.3% (active)
12,CC(C)Sc1nnc(CNC(=O)C23CC4CC(CC(C4)C2)C3)n1Cc1ccccc1,14.9% (active)
13,O=C1N(c2cccc(Cl)c2)C(c2ccc(Cl)cc2)N2CCCN12 (stereo not drawn),4.13%
14,COC(=O)c1ccccc1NC(=S)N(Cc1ccc2c(c1)OCO2)Cc1cc2cc(OC)ccc2[nH]c1=O,3.25%
15,CCOC(=O)c1cc[n+](CC(=O)c2ccc(F)cc2)cc1,inactive
16,C=CCNC(=O)c1c(CSc2ccc(Cl)cc2)noc1C(=O)NCc1ccccc1,11.2% (active)
17,COc1cc(OC)cc(-c2c(-c3ccc(F)cc3)c3cc(-c4cnc(OC)nc4)ccc3n2C)c1,2.91%
18,O=S(=O)(c1ccc2ccccc2c1)N1CCN(C(=S)Nc2ccc(F)cc2)CC1,26.1% (active)
